Bioassay records (PubChem)
Hits are enriched below; roughly 11% of the tested compounds scored in any of these assays.
VACV mCherry inh: inhibitors of vaccinia virus infection (mCherry reporter signal). Vaccinia virus mCherry reporter infection, fluorescence. Potency, µM (doses to about 36.5 µM), most hits filed as inhibitors. 310,000 compounds, 0.63% hits. AID 720579; calls by dose curve; tested in A549 cells; also: nearly all actives have a fitted effect of over 35% in size
HCV inhibitor: inhibitors of hepatitis C virus infection. Huh7.5.1 HCVcc-Cre infection, luciferase reporter, 44 h. Potency, µM (titrated, usually from 41.8 µM), usual class: inhibitors. 340,000 compounds, 3.4% hits. AID 651820
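Antiviral activity was scored by luciferase reporter output from cells infected with HCVcc-Cre (~0.5 moi) in presence of compound, 44 h infection period, cells seeded 1,000/well 4 h prior.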
NS1 inh: influenza NS1 inhibition | Potency, µM (doses to about 46.1 µM) | AID 2326 | 270,000 compounds, 0.4% hits; calls by dose curve; also: actives are rising curves; nearly all actives have a fitted effect of over 50% in size
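In this qHTS, NS1 from influenza A is expressed in budding yeast, where it slows growth. Cells are switched from glucose to 2% galactose medium (pH 6.0, -URA), treated with compound, and growth recovery is read at OD600.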
VACV Venus inh: vaccinia inhibition (Venus reporter); Vaccinia virus Venus reporter expression, fluorescence; Potency, µM (titrated, usually from 36.5 µM), actives largely listed as inhibitors; 330,000 compounds, 0.46% hits; AID 720580; calls by dose curve; tested in A549 cells; also: nearly all actives have a fitted effect of over 30% in size
Pf growth 48h: P. falciparum growth inhibition at 48 hours (one generation). P. falciparum luciferase growth in erythrocytes, 48 h. Potency, µM (doses to about 28.7 µM), actives largely listed as inhibitors. 310,000 compounds, 5.9% hits. AID 504832
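First compound was added to culture medium, then infected red cells at 0.1% parasitemia and 2% hematocrit (final). After incubation at 37 C under 5% CO2, luciferase detection reagent was dispensed and light output recorded.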
Pf growth 96h: P. falciparum growth inhibition at 96 hour, primary screen for plastid delayed-death inhibitors; P. falciparum luciferase reporter growth, 96 h; 320,000 compounds, 6.9% hits; Potency, µM (top dose mostly 28.7 µM), hits mostly inhibitors
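Readout is luminescence from an integrated firefly luciferase in P. falciparum. Red cells, 2% hematocrit and 0.05% parasitemia final, were cultured with compound through two parasite generations (96 hours) at 37 C, 5% CO2.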
Of the large screens only hits and unclear results are named; the others gave an inactive call. Unless noted, calls follow the shape of the dose curve; as a rule, active = well fitted inhibition curve with a large enough effect; inconclusive = small, poorly fitted or top-dose-only effect, or another doubt; inactive = no such curve, though single readings can be large or run the other way.

CCCCC1C(=O)N(c2ccccc2)N(c2ccccc2)C1=O	NS1 inh inconclusive, Pf growth 48h inconclusive, Pf growth 96h 3.3µM
Cn1c(CCn2ccccc2=O)nc2cc(NC(=O)COc3ccccc3)ccc21	Pf growth 96h 10µM (no result: VACV mCherry inh, VACV Venus inh)
O=C(CCCN1C(=O)/C(=C/c2cccc(Br)c2)SC1=S)NCCCN1CCOCC1	Pf growth 48h inconclusive, Pf growth 96h 3.29µM
O=C(c1cc2ccccc2o1)N1CCN(S(=O)(=O)c2ccc(F)c(F)c2F)CC1	Pf growth 48h 8.3µM, Pf growth 96h 10µM (no result: VACV mCherry inh, NS1 inh, VACV Venus inh)
NNC(=O)c1oc2nc(-c3cccs3)cc(-c3ccco3)c2c1N	Pf growth 48h inconclusive, Pf growth 96h inconclusive (no result: VACV mCherry inh, HCV inhibitor, VACV Venus inh)
COc1ccc(OC)c(NC(=O)CC2SC(=Nc3ccccc3)N(CCc3ccccn3)C2=O)c1 (configuration not stated)	Pf growth 48h 15µM, Pf growth 96h 4.7µM (no result: VACV mCherry inh, VACV Venus inh)
COc1ccc(CNc2ccc3c(c2)CCC3)cc1Br	Pf growth 96h 7.4µM (no result: VACV mCherry inh, VACV Venus inh)
C[C@]12CCC(=O)C=C1CC[C@@H]1[C@@H]2[C@@H](O)C[C@@]2(C)[C@H]1CC[C@]2(O)C(=O)COP(=O)(O)O	Pf growth 96h 7.6µM (no result: VACV mCherry inh, HCV inhibitor, NS1 inh, VACV Venus inh)
CC(C)Cn1c(-c2ccncc2)n[nH]c1=S	Pf growth 96h 3.7µM
CNC(=O)c1ccc(Oc2ccc(C(=O)NC)cc2)cc1	none (no result: VACV mCherry inh, VACV Venus inh)
Cc1nn(-c2ccccc2)c2c1C1(C(=O)N(C)c3ccccc31)N(c1ccccc1)C(=O)N2 (configuration not stated)	none
Cc1ccc(S(=O)(=O)N2CCC(C(=O)NCCC3=CCCCC3)CC2)c(C)c1	HCV inhibitor inconclusive, Pf growth 48h inconclusive, Pf growth 96h inconclusive (no result: NS1 inh)
COC(=O)C1=C(C)N(CC2CCCO2)C(=O)/C1=C\c1ccc(O)cc1 (configuration not stated)	none (no result: VACV mCherry inh, Pf growth 48h)
O=C(CC1S/C(=N/N=C/c2c[nH]c3ccc(OCc4ccccc4)cc23)NC1=O)Nc1ccccc1 (configuration not stated)	Pf growth 96h 11.7µM
O=C(/C=C/c1ccc(F)cc1)NC(=S)NNC(=O)c1cnccn1	HCV inhibitor inconclusive, Pf growth 48h 3.3µM, Pf growth 96h 8.3µM
Cc1cccc(NC(=O)CSc2nnnn2C)n1	VACV mCherry inh inconclusive
O=C(CSc1ccc2nnc(-c3ccccn3)n2n1)Nc1cccc(F)c1	Pf growth 48h inconclusive, Pf growth 96h 13µM (no result: HCV inhibitor)
CCOC(=O)c1c(-c2ccc(OC)c(OC)c2)csc1NC(=O)c1ccc(C)cc1	none (no result: HCV inhibitor, NS1 inh, Pf growth 48h, Pf growth 96h)
CCc1ccc(NC(=O)C2CC=CCC2C(=O)O)cc1 (configuration not stated)	none (no result: VACV mCherry inh, VACV Venus inh)
C/C(CC(=O)Nc1ccc(N(C)C)cc1)=N\NC(=O)C(=O)NCc1ccccc1	VACV mCherry inh inconclusive, Pf growth 96h 4.7µM (no result: NS1 inh)
CC(C)(C)C1=Nn2c(nnc2-c2ccccn2)SC1	Pf growth 96h 8.3µM (no result: VACV mCherry inh, VACV Venus inh, Pf growth 48h)
CSc1ccc(CNC(=O)C2Cc3cc(S(=O)(=O)N4CCCCC4)ccc3N2C(C)=O)cc1 (configuration not stated)	HCV inhibitor inconclusive, Pf growth 96h 14.7µM
Clc1ccc2[nH]c3c(c2c1)CCc1cn[nH]c1-3	VACV mCherry inh inconclusive, HCV inhibitor inconclusive, VACV Venus inh inconclusive
O=C(O)CC1S/C(=N/N=C/c2ccccn2)NC1=O (configuration not stated)	Pf growth 48h 5.22µM, Pf growth 96h inconclusive (no result: VACV mCherry inh, VACV Venus inh)
CCCNC(=O)c1onc(CSc2ccc(F)c(F)c2)c1C(=O)NCCC	HCV inhibitor inconclusive (no result: NS1 inh, Pf growth 48h, Pf growth 96h)
C[n+]1cc2c3c(ccc2c2ccc4cc5c(cc4c21)OCO5)OCO3	VACV mCherry inh 11.2µM, VACV Venus inh 10µM (no result: HCV inhibitor)
CN(C)CCCn1c(NC(=O)C2CCCCC2)nc2ccccc21	HCV inhibitor inconclusive
Cc1ccc(Cl)cc1N(CC(=O)NC1CCCCC1)S(C)(=O)=O	none
O=C(c1ccccc1)c1ccc(OCCOCCN2CCN(Cc3ccccc3)CC2)cc1	VACV mCherry inh inconclusive, HCV inhibitor 14µM, Pf growth 48h inconclusive
CCCn1c(=N)c(C(=O)NCc2ccc3c(c2)OCO3)cc2c(=O)n3cccc(C)c3nc21	Pf growth 48h 1µM
O=c1cc(-c2ccccc2)[nH]n1-c1ccccc1	VACV mCherry inh inconclusive (no result: NS1 inh, Pf growth 48h, Pf growth 96h)
